Measurements reported in PubChem BioAssay (NCATS).
The source made the active and inactive calls. Calls follow the shape of the full dose curve.

Test: qHTS drug screen for cell cycle checkpoint inhibitors in PARPi-resistant BRCA-mutant ovarian cancer cell lines. (AID 1963452)
Settings: PEO1/OlaR viability, CellTiter-Glo luminescence, 96 h; for Z-AUC: stronger effect = lower value
Source text: Women's Malignancies Branch, Center for Cancer Research (CCR),
National Cancer Institute (NCI), National Institutes of Health (NIH), Bethesda, MD
Poly (ADP-ribose) polymerase inhibitors (PARPis) have changed the treatment paradigm in breast cancer gene (BRCA) - mutant high-grade serous ovarian carcinoma (HGSC). However, most patients eventually develop resistance to PARPis, highlighting an unmet need for improved therapeutic strategies. Using high-throughput drug screens, we identified ataxia telangiectasia and rad3-related protein/checkpoint kinase 1 (CHK1) pathway inhibitors as cytotoxic and further validated the activity of the CHK1 inhibitor (CHK1i) prexasertib in PARPi-sensitive and -resistant BRCA-mutant HGSC cells and xenograft mouse models. CHK1i monotherapy induced DNA damage, apoptosis, and tumor size reduction. We then conducted a phase 2 study (NCT02203513) of prexasertib in patients with BRCA-mutant HGSC. The treatment was well tolerated but yielded an objective response rate of 6% (1 of 17; one partial response) in patients with previous PARPi treatment. […] BRCA reversion mutation in previously PARPi-treated BRCA-mutant patients was not associated with resistance to CHK1i.
Among others, 1082 oncology drugs, both approved and investigational, were prioritized based on their status in clinical trial development. […] Drugs with average Z-AUC values less than -1.0 in all three cell lines were classified as "hits" resulting in 151 oncology drug hits. The screen also confirmed cross-resistance between olaparib and other PARPis (rucaparib, niraparib, and talazoparib) in PARPi-resistant PEO1/OlaR and PEO4.
[1] G. L. Lin, K. M. Wilson, M. Ceribelli, B. Z. Stanton, P. J. Woo, S. Kreimer, E. Y. Qin, X. Zhang, J. Lennon, S. Nagaraja, P. J. Morris, M. Quezada, S. M. Gillespie, D. Y. Duveau, A. M. Michalowski, P. Shinn, R. Guha, M. Ferrer, C. Klumpp-Thomas, S. Michael, C. McKnight, P. Minhas, Z. Itkin, E. H. Raabe, L. Chen, R. Ghanem, A. C. Geraghty, L. Ni, K. I. Andreasson, N. A. Vitanza, K. E.Warren, C. J. Thomas, M. Monje, Therapeutic strategies for diffuse midline glioma from high-throughput combination drug screening. Sci. Transl. Med. 11, (2019).
[2] T. M. Yamamoto, A. McMellen, Z. L. Watson, J. Aguilera, R. Ferguson, E. Nurmemmedov, T. Thakar, G. L. Moldovan, H. Kim, D. M. Cittelly, A. M. Joglar, E. P. Brennecke, H. Wilson, K. Behbakht, M. J. Sikora, B. G. Bitler, Activation of Wnt signaling promotes olaparib resistant ovarian cancer. Mol. Carcinog. 58, 1770 - 1782 (2019).
PROTOCOL TABLE (as described by Inglese J, Shamu CE and Guy RK. 2007)
SEQUENCE No. (e.g., 1, 2, 3, etc.); […] (e.g., Cells, Incubation, Reagent, etc.); VALUE; DESCRIPTION.
1; Compounds; 20nL; 1536-well white tissue culture-treated plates.
2; Cells; 5 uL; PEO1, PEO4, and PEO1/OlaR cells at 600 cells per well.
3; Incubation; 96 hr; 37C, 95% humidity, 5% CO2.
4; Reagent; 3 uL; CellTiter-Glo (Promega).
5; Incubation; 15 min; room temperature.
6; Detection; Luminescence, PHERAstar (BMG Labtech) plate reader.
NOTES (numbers refer to Sequence numbers above)
1. MIPE 5.0 compounds were acoustically dispensed by Echo Acoustic Liquid Handler (Beckman Coulter Life Sciences). Each compound was plated at an 11-point concentration range with 1:3 dilution. Bortezomib, a proteasome inhibitor (final concentration, 20 uM), was used as a positive.
2. PEO1, PEO4, and PEO1/OlaR were trypsinized and dispensed in 5 uLof growth medium using a Multidrop Combi dispenser at a density of 600 cells per well to allow compounds to be present during the exponential growth phase.
3. Plates were incubated for 96 hours at standard incubator conditions and covered by a stainless steel gasketed lid to prevent evaporation.
4. Three microliters of CellTiter-Glo (Promega) were added to each well.
5. Plates were incubated at room temperature for 15 min with a stainless-steel lid in place.
6. Luminescence readings were taken using PHERAstar (BMG Labtech). […]

[1] = measured here: PEO1 parental Z-AUC
Potency is read from the fitted curve at half-maximal effect.

| SMILES | Potency | Z-AUC [1] | Z-AUC (measured here: PEO4 Z-AUC) | Z-AUC |
| --- | --- | --- | --- | --- |
| Cc1[nH]c2ccccc2c1CCNCc1ccc(/C=C/C(=O)NO)cc1 | 77.6 nM (active) | -1.48 | -1.35 | – |
| O=C1NC(=O)C(c2cnc3ccccn23)=C1c1cn2c3c(cc(F)cc13)CN(C(=O)N1CCCCC1)CC2 | 174 nM (active) | -1.85 | -1.33 | – |
| CC(C)S(=O)(=O)c1ccc2nccc(Nc3ccc4scnc4c3)c2c1 | – | -0.597 | -0.874 | -0.9 (inactive) |
| Cc1sc2c(c1C)C(c1ccc(Cl)cc1)=N[C@@H](CC(=O)Nc1ccc(OCCOCCOCCOCCNc3cccc4c3C(=O)N(C3CCC(=O)NC3=O)C4=O)cc1)c1nnc(C)n1-2 (some centres not stated) | – | -2.13 | -1.49 | -1.58 (inactive) |
| NC(=O)c1ccccc1Nc1ccnc(Nc2cccc(O)c2)n1 | – | -1.44 | -1.66 | -1.9 (inactive) |
| c1cc(-c2cnn3cc(-c4ccc(N5CCNCC5)cc4)cnc23)c2cccnc2c1 | – | -1.26 | -1.83 | -1.26 (inactive) |
| CC(/C=C/C(=O)NO)=C\[C@@H](C)C(=O)c1ccc(N(C)C)cc1 | – | -0.861 | -1.61 | -0.778 (inactive) |
| COCCNCc1ccc(-c2cc3nccc(Oc4ccc(NC(=O)C5(C(=O)Nc6ccc(F)cc6)CC5)cc4F)c3s2)nc1 | – | -0.642 | -0.561 | -0.956 (inactive) |
| Cc1cc(-c2nc3cc(F)ccc3s2)ccc1NC(=O)[C@@H](N)CCCCN | – | -1.06 | -1.32 | -0.88 (inactive) |
| Cc1cnc(-c2ccccc2C(C)C)nc1NCc1ccc(-n2ccnn2)cc1 | – | 1.04 | 1.31 | 1.08 (inactive) |
| C[C@@H]1COCCN1c1cc(=O)n2c(n1)N(Cc1cncc(Cl)c1)[C@H](C(F)(F)F)CC2 | – | -0.0406 | -0.0495 | -0.103 (inactive) |
| COc1ccc(Cl)c(Nc2ncnc3cc(OCC4CCN(C)CC4)c(OC)cc23)c1 | – | -0.765 | -1.02 | -1.39 (inactive) |
| Cn1ncc2cc(-c3cnc(N)c(Cl)c3N3CCC4(CCNC4=O)CC3)ccc21 | – | -0.91 | -1.02 | -0.513 (inactive) |
| CCC(CC)C(c1ccc(Nc2nc3ccccc3s2)cc1)n1cncn1 (configuration not stated) | – | 0.98 | 0.959 | 0.298 (inactive) |
